# LASV entry inh: qHTS for Inhibitors of binding or entry into cells for Lassa Virus | Potency, µM (highest dose often 37.9 µM), inactives show at the highest dose activity change, negative = inhibition, most hits filed as inhibitors | 300,000 compounds, 1.2% hits | Lassa virus pseudotype entry inhibition, cell reporter; calls by dose curve; tested in HEK293 cells; further: potency means the concentration at half of the fitted maximal effect; nearly all actives have a fitted effect of over 50% in size
# HCMV inh: qHTS Assay for inhibitors of the human cytomegalovirus (HCMV); HFF cells, HCMV-luciferase reporter, 72 h; hits give low values; activity change, negative = inhibition, % at 57.5 µM; 410,000 compounds, 4.5% hits; in the data active means activity change below about -60%; inconclusive means no clear call, values can overlap the other calls; inactive means above about -39%
#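 Inhibition of viral replication was scored as loss of reporter luminescence in HFFs infected with HCMV-luciferase (MOI 1 PFU/cell) for 72 h; compounds tested at 2 doses, normalized to buffer and Salinomycin controls.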
# MARV entry inh: qHTS for inhibitors of binding or entry into cells for Marburg Virus. Marburg virus pseudotyped entry inhibition, cell reporter. Potency, µM (top dose mostly 37.8 µM), for inactives: top-dose activity change, negative = inhibition, most hits filed as inhibitors. 300,000 compounds, 1.8% hits. AID 540276, 2011; calls by dose curve; tested in HEK293 cells; further: potency means the concentration at half of the fitted maximal effect
# FMDV antiviral: High Throughput Screening for Foot and Mouth Disease Virus Antivirals; AID 1159524, 2015; Potency, µM (doses to about 57.9 µM), for inactives: at the highest dose activity change, negative = inhibition, hits mostly inhibitors; 410,000 compounds, 1.2% hits; FMDV antiviral cell-based qHTS; calls by dose curve; tested in HEK293T cells; further: read-out not given here; potency means the concentration at half of the fitted maximal effect; nearly all actives have a fitted effect of over 45% in size
# HCV inhibitor: qHTS Assay for Inhibitors of Hepatitis C Virus (HCV); 340,000 compounds, 3.4% hits; Huh7.5.1 HCVcc-Cre infection, luciferase reporter, 44 h; Potency, µM (highest dose often 41.8 µM), inactives show top-dose activity change, negative = inhibition, usual class: inhibitors; AID 651820, 2012; active means well fitted inhibition curve with a large enough effect; inconclusive means small, poorly fitted or top-dose-only effect, or another doubt; inactive means no such curve, though single readings can be large or run the other way; further: potency means the concentration at half of the fitted maximal effect
#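 1,000 cells/well; 4 h culture; + compound; + HCVcc-Cre (~0.5 moi); 44 h; luciferase substrate, RT 15 min; read 15 sec.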
# Active calls of the source: *; u = inconclusive; x = no result given; + = active, no number; [ ] = remark or other dose. Shown are actives, neighbours in structure and some others; about 7.9% of the full set was active somewhere. On the % scale 0 is the no-effect control and ±100 the full control effect.
SMILES,LASV entry inh,HCMV inh,MARV entry inh,FMDV antiviral,HCV inhibitor
CC1CC(=O)N(CC(=O)Nc2ccc(Br)cc2)c2ccccc2S1(=O)=O (stereo not given),x,-64*,x,-22%,-4%
Cc1c(NC(=O)CN2C(=O)NC3(CCCC3)C2=O)c(=O)n(-c2ccccc2)n1C,4%,-101*,6%,11%,-3%
COC(=O)C1=C(c2ccc(Cl)c(C(F)(F)F)c2)C[C@@H]2CC[C@H]1N2C(=O)NCCNC(C)=O,x,-7,x,-7%,9%
COc1ccc(OC)c(CNC(=O)CSc2c3c(nc4cc(Cl)ccc24)CCCC3)c1,-5%[46.1 µM],-60*,u,u,x
Cc1cc(NC(=O)c2ccc(Br)c(S(=O)(=O)N3CCCC3)c2)no1,1%,-69*,-27%,u,u
CC(C)CCn1nnnc1CN1CCN(c2ccc(F)cc2)CC1,0%,-102*,-15%[46.1 µM],-10%,5%
Cc1cccc(C(=O)NCC(=O)N2CCN(c3ccccn3)CC2)c1,19%,-104*,u,11%,35%
COC(=O)c1ccccc1NC(=O)CNC(=O)c1ccc(OC)cc1,-28%[46.1 µM],+,-11%[46.1 µM],7%,0%
C1=C(c2c[nH]c3ccccc23)CCN(Cc2ccccc2)C1,x,-97*,x,-11%,u
CCOC(=O)C(Cc1ccc(OC)c([N+](=O)[O-])c1)NC(=O)CCC(=O)Nc1ccc(OC)cc1 (stereo not given),-9%[46.1 µM],-105*,11%[46.1 µM],14%,2%
COc1ccc2ccccc2c1/C=N\NC(=O)c1cccnc1,u,18,-3%[46.1 µM],8%,u
COC(=O)c1[nH]c2ccc(Br)cc2c1NC(=O)CN1CCN(C2CCCCC2)CC1,u,13,6.5µM*,32µM*,11µM*
COc1cccc(-c2cc(C(=O)Nc3c(C)nn(Cc4ccccc4)c3C)no2)c1,-9%,u,u,-14%,10µM*
N#Cc1ccc(OCC(O)CN2CCN(c3ncc(C(F)(F)F)cc3Cl)CC2)cc1 (stereo not given),u,-72*,u,-29%,u
O=C(/C=C/c1ccccc1)NC(=S)Nc1ccccc1O,u,-24,u,3%,-21%
Cc1csc(N(C(=O)c2cccc(S(=O)(=O)N3CCCC3)c2)c2ccccc2)n1,-5%,-16,-17%,u,-44%
CC1c2ccccc2-c2ccccc2N1C (stereo not given),11%,-26,-5%,8%,13µM*
CCCCCCCCCCCC(=O)NC(Cc1ccc(OC)c([N+](=O)[O-])c1)C(=O)O (stereo not given),-21%,27,1%[46.1 µM],-29%,24%
CC1(C(=O)NCCC#N)CCN1C(=O)Cc1ccc(-c2ccccc2)cc1 (stereo not given),x,7,x,-24%,x
COc1ccc(OC)c(CNC(=O)C2CCN(S(=O)(=O)c3ccc4[nH]c(=O)oc4c3)CC2)c1,1%[46.1 µM],13,x,-8%,x
O=C(c1cccs1)N1N=C(c2ccccc2)CC1c1ccccc1O (stereo not given),30%[46.1 µM],-60*,u,2%,-14%
CCCc1cc(-c2n[nH]c(C(=O)OCC)c2-c2cscn2)c(O)cc1O,u,-87*,u,35µM*,u
CCC1CN(CCNC(=O)c2cccc3nccnc23)Cc2cc(OC)ccc2O1 (stereo not given),x,x,x,-11%,x
COc1ccc(NC(=O)c2ccc3c(SCC(=O)O)c4c(nc3c2)CCCC4)c(OC)c1,7%[46.1 µM],-25,22%[46.1 µM],-23%,1%
COC(=O)C1=C(c2ccc(F)cc2F)C[C@@H]2CC[C@H]1N2C(=O)N1CCC(O)CC1,x,-62*,x,-9%,20%
SMILES,LASV entry inh,HCMV inh,MARV entry inh,FMDV antiviral,HCV inhibitor
Cc1cc(NC(=O)OC2CCCCC2)ccc1[N+](=O)[O-],u,50,10µM*,30%,u
O=C1NC(Cc2ccc(O)cc2)c2nc3ccc(F)cc3c(=O)n2-c2cc3ccccc3cc21 (stereo not given),x,-101*,x,u,x
CCCNC(=O)c1onc(CSc2ccc(F)cc2)c1C(=O)NCCOC,x,2,x,4%,-2%
COc1ccc(S(=O)(=O)Nc2ccc3c(c2)CCC3)cc1,u,u,2%[46.1 µM],14%,u
c1ccc(Cn2nnc3c(N4CCN(Cc5ccc6c(c5)OCO6)CC4)ncnc32)cc1,-14%,-22,u,u,7.1µM*
CC(Oc1ccc(Br)cc1)C(=O)O/N=C(\N)c1ccncc1 (stereo not given),u,0,-8%,-27%,u
Cc1ncoc1C(=O)NCc1nc(-c2cccc(NC(=O)c3ccccn3)c2)oc1C,x,x,x,1%,x
COc1ccc(NS(=O)(=O)c2cccc(C(=O)NNC(=O)NCCCl)c2)cc1,1%,-65*,-9%[46.1 µM],14%,-1%
Cc1ccc2c(c1)c1c3n2CCN(CC(N)=O)C3CCC1 (stereo not given),24%[46.1 µM],-98*,-3%[46.1 µM],-3%,u
CN(C)C(=O)c1ccc(Nc2nccc3c2cc(-c2ccsc2)n3C)cc1,x,-15,x,x,x
CCC1C/C(=C\c2cc(OC)c(OC)cc2OC)C(=O)/C(=C/c2cc(OC)c(OC)cc2OC)C1 (stereo not given),x,x,x,u,7.1µM*
COC(=O)C1=C(c2ccc(F)cc2OCc2ccccc2)C[C@@H]2CC[C@H]1N2C(=O)N1CCCC1,x,-7,x,u,11µM*
O=C(Nc1ccc(Oc2ccccc2)cc1)c1csc([C@@H]2C[C@H](O)[C@@H](CO)O2)n1,x,-91*,x,u,x
CCn1cc(/C=N\NC(=O)Cc2ccc([N+](=O)[O-])cc2)c(C)n1,0%,-32,20%,0%,12%
Cc1ccc(C(C(=O)NC2CCCCC2)N(CC2CCCO2)C(=O)CCCC(=O)Nc2ccccn2)cc1 (stereo not given),u,-71*,-24%[46.1 µM],4%,-13%
Cn1c2ccccc2c(=O)c2cc(C#Cc3ccsc3)ccc21,x,62,x,26%,10%
O=C(c1ccncc1)N1N=C(c2ccc(Br)cc2)CC1c1ccccc1O (stereo not given),x,1,u,u,u
O=[N+]([O-])c1ccc(N2N=C(c3ccccc3)CC2c2ccccc2O)cc1 (stereo not given),x,-63*,x,x,x
Cc1ccn2cc(-c3cc4ccccc4oc3=O)nc2c1,1.6µM*,-39,u,-42%,-25%
Cn1nnc(NC(=O)c2ccc3ccccc3c2)n1,10%,34,u,35%,-22%
COc1ccc(OC)c2sc(N(CCCN(C)C)C(=O)c3ccc(S(=O)(=O)N4CCc5ccccc5C4)cc3)nc12,x,x,x,x,4µM*
COc1ccc(NC(=O)C[C@H]2C(=O)N(C3CCCCC3)C[C@@H]2C)cc1,u,-1,x,-17%,x
O=C(CCC1CCCN(C(=O)c2ccco2)C1)NCc1ccccc1F (stereo not given),u,48,0%[46.1 µM],-2%,-6%
COc1cc(/C=N/NC(=O)c2cccc(S(=O)(=O)N3CCOCC3)c2)cc(OC)c1O,-4%[46.1 µM],35,-1%[46.1 µM],-26%,-10%
COc1ccccc1[C@@]1(CC(=O)N2CCOCC2)CCO[C@@H](C(C)C)C1,x,x,-1%,x,x
O=C(c1cc2cc(Cl)ccc2[nH]1)N1CCc2ccccc2C1,x,12,x,38%,u

# High-throughput results from PubChem BioAssay.
